The values that follow come from PubChem BioAssay.

Test [1] is described as follows: reduced mouse 2C T cell binding to pMHC/ICAM-1 vesicles – MLPCN validation set, flow cytometry, LFA-1/ICAM-1 modulator project, pilot screen (AID 2523;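 active = response below a set limit, under 55% cells CD8-positive and vesicle-bound, and CD8 cells' 90th-percentile brightness under 279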;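 as to vesicle binding response: mean PE anti-B7-1 fluorescence of CD8+ cells relative to row control; 100% = QL9-loaded vesicles with DMSO vehicle in the same plate row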). The note with it: 2C mouse CD8+ T cells, at 7 µM, stronger effect = lower value; double positive events: measured here: CD8+/vesicle+ event percentage. Background: A flow cytometer gives signals particle by particle.
The target in test [2] is Integrin beta-1 (Homo sapiens) + Integrin alpha-4 (Homo sapiens) (UniProt P13612+P05556). The test is described as follows: alpha4beta1 integrin LIBS antibody binding reduction – U937 cells, HUTS-21 mAb, flow cytometry, validation set, VLA-4 allosteric modulator project, pilot screen (AID 2674;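 active = inhibition above 50%, about 3 SD of the validation set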;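 also: antibody binding induced by the VLA-4 ligand LDV present at three times its Kd; 0% = LDV ligand with antibody and no compound and 100% = antibody without LDV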). The note with it: HUTS-21 LIBS mAb binding, at 6.7 µM, stronger effect = higher value.
Chain of Integrin beta-1 (Homo sapiens) + Integrin alpha-4 (Homo sapiens) (P05556 whole entry, looked up): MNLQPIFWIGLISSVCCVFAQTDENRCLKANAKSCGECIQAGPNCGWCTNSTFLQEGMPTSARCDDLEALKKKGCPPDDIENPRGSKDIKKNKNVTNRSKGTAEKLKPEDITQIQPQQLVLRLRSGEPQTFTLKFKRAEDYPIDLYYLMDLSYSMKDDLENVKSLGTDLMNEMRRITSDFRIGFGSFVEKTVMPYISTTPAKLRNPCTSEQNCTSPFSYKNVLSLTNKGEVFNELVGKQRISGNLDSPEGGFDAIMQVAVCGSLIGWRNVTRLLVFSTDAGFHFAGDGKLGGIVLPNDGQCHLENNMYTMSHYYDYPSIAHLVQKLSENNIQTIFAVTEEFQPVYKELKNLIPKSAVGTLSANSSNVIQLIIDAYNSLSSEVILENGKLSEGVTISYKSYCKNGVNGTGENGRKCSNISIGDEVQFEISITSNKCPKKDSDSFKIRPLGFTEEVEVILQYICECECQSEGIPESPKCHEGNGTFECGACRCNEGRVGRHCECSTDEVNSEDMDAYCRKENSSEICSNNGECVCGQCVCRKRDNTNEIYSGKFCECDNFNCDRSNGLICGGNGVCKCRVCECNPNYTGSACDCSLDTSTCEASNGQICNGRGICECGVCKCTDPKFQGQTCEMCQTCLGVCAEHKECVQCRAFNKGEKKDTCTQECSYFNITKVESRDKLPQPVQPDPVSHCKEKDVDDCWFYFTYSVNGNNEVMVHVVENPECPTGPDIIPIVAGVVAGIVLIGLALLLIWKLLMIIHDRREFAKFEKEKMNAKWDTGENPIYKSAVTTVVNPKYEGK
Chain of Integrin beta-1 (Homo sapiens) + Integrin alpha-4 (Homo sapiens) (P13612 whole entry, looked up): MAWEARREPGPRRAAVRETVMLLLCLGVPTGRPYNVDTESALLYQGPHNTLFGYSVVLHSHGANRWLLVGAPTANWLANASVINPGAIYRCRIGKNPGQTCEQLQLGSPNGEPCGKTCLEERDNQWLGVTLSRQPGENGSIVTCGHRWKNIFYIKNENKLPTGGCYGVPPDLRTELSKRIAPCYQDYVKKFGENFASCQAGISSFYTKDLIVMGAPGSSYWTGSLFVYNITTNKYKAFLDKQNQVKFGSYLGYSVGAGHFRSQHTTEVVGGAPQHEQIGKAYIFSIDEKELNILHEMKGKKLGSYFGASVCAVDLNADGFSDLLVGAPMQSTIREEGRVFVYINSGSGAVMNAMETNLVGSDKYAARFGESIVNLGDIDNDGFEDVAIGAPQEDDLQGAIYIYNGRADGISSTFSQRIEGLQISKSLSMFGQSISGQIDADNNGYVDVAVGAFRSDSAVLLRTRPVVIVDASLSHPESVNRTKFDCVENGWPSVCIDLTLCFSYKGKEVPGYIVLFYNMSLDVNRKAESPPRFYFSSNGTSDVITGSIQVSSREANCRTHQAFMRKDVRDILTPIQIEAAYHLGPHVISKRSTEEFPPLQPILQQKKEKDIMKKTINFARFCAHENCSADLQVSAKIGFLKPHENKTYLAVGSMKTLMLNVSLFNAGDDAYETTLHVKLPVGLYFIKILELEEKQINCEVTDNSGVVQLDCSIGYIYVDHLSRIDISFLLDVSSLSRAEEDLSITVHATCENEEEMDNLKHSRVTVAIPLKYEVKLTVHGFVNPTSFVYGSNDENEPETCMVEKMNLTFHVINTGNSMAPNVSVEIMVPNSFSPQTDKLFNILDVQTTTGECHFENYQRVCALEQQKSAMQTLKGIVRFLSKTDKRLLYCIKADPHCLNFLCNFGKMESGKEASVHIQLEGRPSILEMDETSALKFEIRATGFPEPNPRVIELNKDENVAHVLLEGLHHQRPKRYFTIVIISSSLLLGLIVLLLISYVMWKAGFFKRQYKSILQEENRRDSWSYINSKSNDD
A short description of test [3]: calorie-restriction mimetic ROS inhibitors, yeast – validation compound set, pilot screen (AID 2706;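 active = superoxide response below 65% of plate, a cut near 3 SD across the whole screen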;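 also: yeast exposed to compound for one week at 30 degrees C before staining; 100% = mean of all compound wells on the same plate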). The note with it: S. cerevisiae aging, superoxide DHE fluorescence; at 10 µM; stronger effect = lower value.
In test [4] the target is Beta-adrenergic receptor kinase 1 (Homo sapiens) (UniProt P25098). The test is described as follows: GRK2 binders displacing RNA aptamer, biochemical, validation, human GRK2, bead flow cytometry (AID 488806;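 active = aptamer binding inhibition above 30%, about 3 SD of noise from non-fluorescent compounds; inactive = inhibition at or below 30%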). The note with it: bead-bound GRK2, FAM-aptamer displacement, at 10 µM, stronger effect = higher value.
Chain of Beta-adrenergic receptor kinase 1 (Homo sapiens) (P25098 whole entry, looked up): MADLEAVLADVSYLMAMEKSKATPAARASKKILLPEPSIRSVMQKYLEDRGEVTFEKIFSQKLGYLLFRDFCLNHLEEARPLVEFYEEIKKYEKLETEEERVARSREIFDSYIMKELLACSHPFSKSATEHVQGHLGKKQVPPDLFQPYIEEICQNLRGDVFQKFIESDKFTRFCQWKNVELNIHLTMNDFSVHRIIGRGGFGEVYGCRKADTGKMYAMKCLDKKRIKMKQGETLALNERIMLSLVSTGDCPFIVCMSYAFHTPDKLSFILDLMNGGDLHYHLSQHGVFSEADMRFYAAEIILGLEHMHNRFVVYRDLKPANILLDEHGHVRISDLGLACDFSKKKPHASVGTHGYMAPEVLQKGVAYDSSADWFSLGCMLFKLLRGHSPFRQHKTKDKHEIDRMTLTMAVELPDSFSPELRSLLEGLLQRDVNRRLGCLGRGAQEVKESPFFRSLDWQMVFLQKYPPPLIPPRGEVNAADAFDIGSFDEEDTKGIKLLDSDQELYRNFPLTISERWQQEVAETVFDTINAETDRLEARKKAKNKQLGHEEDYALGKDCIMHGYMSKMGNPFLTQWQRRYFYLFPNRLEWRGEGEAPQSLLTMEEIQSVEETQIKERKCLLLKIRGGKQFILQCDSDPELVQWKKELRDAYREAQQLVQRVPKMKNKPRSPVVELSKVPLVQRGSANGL
Test [5] deals with AP-2 complex subunit beta (Homo sapiens) (UniProt P63010). The test can be described thus: beta-arrestin/AP2 interaction blockers – biochemical, validation set, GST-AP2 beads, flow cytometry, pilot screen (AID 504541;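 active = inhibition above 54%, about 3 SD of non-fluorescent compounds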;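 also: AP2 carries R879A mutation and is captured from E. coli lysate; bead-bound FITC arrestin peptide fluorescence measuring arrestin peptide binding to AP2; 0% = DMSO wells and 100% = excess unlabeled arrestin peptide control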). The note with it: FITC arrestin peptide, at 10 µM, stronger effect = higher value.
A short description of test [6]: cytosolic pH regulators acting via V-ATPase – S. cerevisiae, pHLuorin, HTS validation (AID 504600; in the data active = response above about 15%;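 also: plate controls were DMSO for no effect and reference compound for full effect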). The note with it: V-ATPase proton transport, at 10 µM, stronger effect = higher value.
Test [7] relates to anti-desmoglein-3 scFv antibody binding to human DSG3. The test is described as follows: blockers of pathogenic pemphigus antibody–desmoglein-3 binding – biochemical, validation compound set, bead-based, flow cytometry, pilot screen (AID 588368;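 active = binding below the plate cutoff, the plate median minus 3 SD, with a reading above zero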;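 also: signal is the median channel fluorescence of bead-bound GFP antibody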). The note with it: Protein G beads, DSG3-Fc, scFv-GFP binding, at 10 µM, stronger effect = lower value.
In test [8] the test system is Botulinum neurotoxin type F light chain protease (Clostridium botulinum). The test can be described thus: Clostridium botulinum type F light chain protease inhibitors, microsphere substrate cleavage, validation (AID 588459). The note with it: multiplex microsphere protease substrate cleavage assay, flow cytometry; at 10 µM; stronger effect = higher value.
In test [9] the target is Botulinum neurotoxin type A (Clostridium botulinum) (UniProt P0DPI0). The test is described as follows: BoNT/A light chain protease inhibitors, biochemical, multiplex microsphere flow cytometry, validation set (AID 588460). The note with it: at 10 µM, stronger effect = higher value.
Chain of Botulinum neurotoxin type A (Clostridium botulinum) (P0DPI0 whole entry, looked up): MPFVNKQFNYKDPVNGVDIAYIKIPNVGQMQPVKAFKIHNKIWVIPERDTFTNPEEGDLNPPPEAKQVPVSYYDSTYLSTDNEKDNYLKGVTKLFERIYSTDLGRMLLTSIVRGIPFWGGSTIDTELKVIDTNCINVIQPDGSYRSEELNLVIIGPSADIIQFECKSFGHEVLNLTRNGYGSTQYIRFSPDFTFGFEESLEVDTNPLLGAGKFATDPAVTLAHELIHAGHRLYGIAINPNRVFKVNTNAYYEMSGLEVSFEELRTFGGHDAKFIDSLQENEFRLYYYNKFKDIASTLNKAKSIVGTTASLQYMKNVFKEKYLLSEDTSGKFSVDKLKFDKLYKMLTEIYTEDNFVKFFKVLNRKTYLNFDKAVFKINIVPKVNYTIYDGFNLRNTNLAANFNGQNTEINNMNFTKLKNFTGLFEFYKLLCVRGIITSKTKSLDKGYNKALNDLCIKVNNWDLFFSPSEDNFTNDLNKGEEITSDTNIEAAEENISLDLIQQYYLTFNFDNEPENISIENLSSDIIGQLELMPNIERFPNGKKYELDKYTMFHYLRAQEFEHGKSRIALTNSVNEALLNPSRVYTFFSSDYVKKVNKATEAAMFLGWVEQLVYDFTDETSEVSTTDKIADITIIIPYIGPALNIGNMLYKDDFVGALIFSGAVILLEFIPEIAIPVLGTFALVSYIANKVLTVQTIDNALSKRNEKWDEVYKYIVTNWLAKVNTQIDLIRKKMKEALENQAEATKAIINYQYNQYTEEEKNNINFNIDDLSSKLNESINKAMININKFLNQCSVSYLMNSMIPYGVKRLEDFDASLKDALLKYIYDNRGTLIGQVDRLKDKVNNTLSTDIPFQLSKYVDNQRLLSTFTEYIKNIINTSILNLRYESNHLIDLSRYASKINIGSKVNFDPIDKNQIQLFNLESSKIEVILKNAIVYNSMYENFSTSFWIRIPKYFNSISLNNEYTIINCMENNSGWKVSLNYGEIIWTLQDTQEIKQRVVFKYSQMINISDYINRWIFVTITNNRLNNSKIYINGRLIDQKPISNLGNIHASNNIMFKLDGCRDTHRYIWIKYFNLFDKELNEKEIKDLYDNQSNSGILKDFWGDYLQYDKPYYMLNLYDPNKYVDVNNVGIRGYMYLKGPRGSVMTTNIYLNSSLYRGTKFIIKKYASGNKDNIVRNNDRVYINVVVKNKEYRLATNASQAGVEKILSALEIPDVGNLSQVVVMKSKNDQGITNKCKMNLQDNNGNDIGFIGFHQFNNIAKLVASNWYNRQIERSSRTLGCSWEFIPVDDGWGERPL
In test [10] the target is Lethal factor (Bacillus anthracis) (UniProt P15917). The test can be described thus: Bacillus anthracis lethal factor inhibition, microsphere flow cytometry protease assay, validation at 10 µM (AID 588461). The note with it: multiplex microsphere protease cleavage assay, stronger effect = higher value.
Test [11] is described as follows: Nile Red efflux blockade in pump-expressing yeast – validation compound set, multiplex, phenotypic, pilot screen (AID 588506;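 active = efflux inhibition above 0.42, the validation set average plus 4 SD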;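 also: Nile Red retained in cells so higher fluorescence means more efflux inhibition; 0 = negative control wells and 1 = enniatin B 25 µM full block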). The note with it: S. cerevisiae pump-expressing triplex, Nile Red efflux flow cytometry; at 10 µM; stronger effect = higher value.
Test [12] has as its target ATP-binding cassette sub-family B member 6 (Homo sapiens) (UniProt Q9NP58). The test is described as follows: blockers of ABCB6-driven porphyrin uptake – K562-ABCB6 cells, flow cytometry, validation set, pilot screen (AID 588550;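 active = inhibition above the screen-wide mean plus 3 SD, about 51%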;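 also: 0% = DMSO wells and 100% = benzethonium chloride 70 µM positive control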). The note with it: K562-ABCB6 porphyrin accumulation, 1 h, at 10 µM, stronger effect = higher value.
Test [13] can be described thus: AML differentiation inducers, ER-HoxA9 marrow cells – cell-based, GFP/MAC1 double positive, flow cytometry, validation set, primary screen (AID 588685;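 active = differentiation response of at least 50%, scaled between solvent and reference control, from cells with both markers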;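 also: compound exposure lasts four days before antibody staining and flow analysis; 0% = DMSO wells and 100% = 5 µM fulvestrant positive control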). The note with it: stronger effect = higher value.
The nature of test [14]: hit retest on RPL19A-GFP reporter strain – cell-based, S. cerevisiae, flow cytometry, cherry picks, mother/daughter gates, confirmation (AID 2270;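 active = GFP response below 50% of the DMSO control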). The note with it: 3 h, at 10 µM, stronger effect = lower value, 100 = same GFP as DMSO wells.
Test [15] in a line: yeast TOR pathway reporter LAP4-GFP change – cell-based, cherry picks, flow cytometry, mother/daughter gates, confirmation (AID 2271;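 active = GFP response above 150% of the DMSO control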;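 also: ratio of sample to DMSO plate mean so 100% equals DMSO level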). The note with it: S. cerevisiae LAP4-GFP strain, 3 h, at 10 µM, stronger effect = higher value.
Test [16] in a line: TOR pathway CIT2 reporter hit retest – S. cerevisiae, GFP fusion, cherry picks, mother/daughter gates, confirmation (AID 2274;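 active = GFP response above 150% of the DMSO level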). The note with it: S. cerevisiae CIT2-GFP strain, flow cytometry, 3 h, at 10 µM, stronger effect = higher value.
Where [17] appears, read: measured here: daughter cell gate.
[18] abbreviates: measured here: mother cell gate.

SMILES strings stand for the structures. Activity calls are given as the source filed them. Unless noted, no rule for the calls is given here.

Chain of ATP-binding cassette sub-family B member 6 (Homo sapiens) (Q9NP58 whole entry, looked up): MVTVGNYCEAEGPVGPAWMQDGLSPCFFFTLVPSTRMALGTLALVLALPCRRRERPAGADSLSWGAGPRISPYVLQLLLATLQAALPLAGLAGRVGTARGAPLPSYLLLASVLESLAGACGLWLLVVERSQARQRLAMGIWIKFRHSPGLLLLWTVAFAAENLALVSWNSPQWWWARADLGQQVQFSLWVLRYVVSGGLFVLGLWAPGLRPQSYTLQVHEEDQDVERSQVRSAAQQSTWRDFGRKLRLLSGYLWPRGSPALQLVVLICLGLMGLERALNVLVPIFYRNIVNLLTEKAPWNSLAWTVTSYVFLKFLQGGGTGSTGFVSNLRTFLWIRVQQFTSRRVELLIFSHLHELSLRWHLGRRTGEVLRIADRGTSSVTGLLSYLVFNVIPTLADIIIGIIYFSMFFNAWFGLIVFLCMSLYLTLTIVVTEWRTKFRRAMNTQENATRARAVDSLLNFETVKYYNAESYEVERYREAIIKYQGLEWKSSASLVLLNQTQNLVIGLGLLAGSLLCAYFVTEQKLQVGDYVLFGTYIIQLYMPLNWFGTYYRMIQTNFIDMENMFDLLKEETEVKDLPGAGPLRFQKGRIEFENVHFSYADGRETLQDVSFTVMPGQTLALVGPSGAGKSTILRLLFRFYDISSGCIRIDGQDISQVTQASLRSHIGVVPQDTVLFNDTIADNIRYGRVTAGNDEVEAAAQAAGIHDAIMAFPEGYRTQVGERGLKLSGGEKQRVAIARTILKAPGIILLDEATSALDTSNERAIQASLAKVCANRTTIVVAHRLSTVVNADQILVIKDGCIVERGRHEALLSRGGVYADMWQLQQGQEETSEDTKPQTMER

`CCCC(=O)OCC[N+](C)(C)C`: the double positive events in test [1] stood at 63.6%. Moreover, the vesicle binding response in test [1] was 145% (inactive). The inhibition in test [2] was 14.2% (inactive); in test [5], 5.57% (inactive); in [8] it was -3.8% (inactive); in test [9] it was -2.9% (inactive); in test [10] it was 1.4% (inactive); in test [12], 13% (inactive). Moreover, in test [3], the superoxide response (% of plate) was 92.5% (inactive). Moreover, the aptamer binding inhibition in test [4] is 4% (inactive). In [6], the response is 5.81% (inactive). The binding (% of control) in test [7] was 108% (inactive). Moreover, the efflux inhibition (fraction of control) in [11] is -0.06 (inactive). In addition, the differentiation response in test [13] is 2.46% (inactive).

For `CC(N=C(NC#N)Nc1ccncc1)C(C)(C)C` (stereo unspecified), the inhibition in [8] was 0.4% (inactive); in test [9], 2.3% (inactive).

The molecule `CC(=O)Nc1cc([As](=O)(O)O)ccc1O` registered a double positive events in [1] of 62.8%. Also, the vesicle binding response in test [1] is 170% (inactive). Further, the inhibition was 0.59% (inactive) in test [2]; -6.36% (inactive) in test [5]; 1% (inactive) in test [8]; -1.3% (inactive) in [9]; 5.5% (inactive) in [10]; 6% (inactive) in test [12]. Moreover, the superoxide response (% of plate) in test [3] was 92.8% (inactive). In [4], the aptamer binding inhibition was 0% (inactive). The response in [6] was 1.26% (inactive). In addition, the binding (% of control) in test [7] is 101% (inactive). In addition, the efflux inhibition (fraction of control) in test [11] was 0 (inactive). In test [13], the differentiation response was -0.06% (inactive).

As for `CNCCC(Oc1ccc(C(F)(F)F)cc1)c1ccccc1` (stereo unspecified), the inhibition in test [8] is -3.3% (inactive); in test [9], 0.6% (inactive).

With `NC12CC3CC(CC(C3)C1)C2`, the inhibition in [8] was -1.1% (inactive); in test [9] it was -0.6% (inactive).

In the case of `C[C@]12CCC(=O)C(O)=C1CC[C@@H]1[C@@H]2CC[C@]2(C)C(=O)CC[C@@H]12`, the GFP response vs DMSO in [14] was 99.3% (inactive); in [14] (setting [17]), 97.5%; in [14] (setting [18]) it was 99.2%. Also, the GFP response relative to DMSO was 102% (inactive) in test [15], 102% in [15] (measured here: daughter cell gate response) and 103% in [15] (measured here: mother cell gate response). Also, the GFP response, % of DMSO in [16] is 104% (inactive); in test [16] (setting [17]), 103%; in test [16] (setting [18]) it was 105%. In test [1], this molecule had a double positive events of 68.3%. Further, in test [1], the vesicle binding response was 118% (inactive). For the same molecule, the inhibition in test [2] was 10.3% (inactive); in test [5], 0.25% (inactive); in test [8], 0.8% (inactive); in test [9] it was -1.4% (inactive); in test [10] it was -6.6% (inactive); in test [12] it was 21% (inactive). Also, in test [3], the superoxide response (% of plate) is 97.5% (inactive). Also, the aptamer binding inhibition in test [4] was 1% (inactive). Besides, the response in test [6] is -1.14% (inactive). The binding (% of control) in test [7] was 110% (inactive). Moreover, the efflux inhibition (fraction of control) in test [11] was -0.17 (inactive). Moreover, in test [13], the differentiation response is 3.28% (inactive).

For `CNC[C@H](O)c1cccc(O)c1`, the inhibition is 1.5% (inactive) in [8] and 2.2% (inactive) in test [9].

`O=C1CSC2N1CCNC21CCCCC1` (stereo unspecified) showed a double positive events in [1] of 64.1%. Also, the vesicle binding response in test [1] was 191% (inactive). In addition, the inhibition in test [2] is -31.6% (inactive); in [5], 4.77% (inactive); in test [8], -1% (inactive); in test [9], 1% (inactive); in test [10] it was -3.4% (inactive); in [12] it was 42% (inactive). Besides, the aptamer binding inhibition in test [4] is 0% (inactive). For the same molecule, in test [6], the response is 2.26% (inactive). For the same molecule, the binding (% of control) in test [7] is 112% (inactive). In test [11], the efflux inhibition (fraction of control) was 1.11 (active). For the same molecule, the differentiation response in test [13] is 28.6% (inactive).

`Nc1ccc([As](=O)(O)O)cc1` returned a double positive events in test [1] of 53.2%. Besides, the vesicle binding response in test [1] is 190% (inactive). Besides, the inhibition is 7.22% (inactive) in test [2]; -9.89% (inactive) in test [5]; -3.5% (inactive) in test [8]; -1.7% (inactive) in test [9]; 6.8% (inactive) in test [10]; 3% (inactive) in test [12]. In addition, the superoxide response (% of plate) in test [3] is 108% (inactive). For the same molecule, the aptamer binding inhibition in test [4] is 2% (inactive). Besides, in test [6], the response was -3.63% (inactive). Also, in test [7], the binding (% of control) is 99.6% (inactive). Also, the efflux inhibition (fraction of control) in test [11] is -0.35 (inactive). Besides, the differentiation response in test [13] was -0.2% (inactive).

What is called inhibition is the relative decrease from the control value, in per cent.
